According to PubChem BioAssay (NCATS):
Several values for one entry are separate records, joined by “and”; a condition that tells them apart may be missing. Identical values can stand only once. Inconclusive results are not listed. Where a structure was tested more than once in an assay, its records may differ in their call. Activity calls are given as the source filed them. The call rests on the fitted dose curve; in most records, active means well fitted inhibition curve with a large enough effect; inconclusive means small, poorly fitted or top-dose-only effect; inactive means flat fitted curve, though single readings scatter.

experiment: Primary qHTS for inhibitors of nuclear receptor binding SET domain protein 2 (NSD2) in an isogenic RCH-ACV NSD2 p.E1099K mutant (9B) (AID 1645876); settings: RCH-ACV (leukaemia line) NSD2 E1099K (9B) viability, CellTiter-Glo, 72 h; series mostly up to 44.9 µM; activity change, negative = viability loss: at the top concentration; further: nearly all actives have a fitted effect of over 70% in size
On the % scale 0 is the no-effect control and ±100 the full control effect; potency means the concentration at half of the fitted maximal effect.

SMILES | Potency | outcome | activity change, negative = viability loss
CCCCCCCCCCCCCCCC[n+]1ccccc1 | 0.376 µM (active) | – | –
CCC1=C[C@@H]2CN(C1)Cc1c([nH]c3ccccc13)[C@@](C(=O)OC)(c1cc3c(cc1OC)N(C)[C@H]1[C@@](O)(C(=O)OC)[C@H](OC(C)=O)[C@]4(CC)C=CCN5CC[C@]31[C@@H]54)C2 | 2.1 nM (active) and 162 nM (active) | – | –
CN1[C@@H]2CC[C@H]1CC(NC(=O)n1c(=O)[nH]c3ccccc31)C2 (some centres not stated) | – | inactive | –
Nc1c(I)cc(I)c(C(=O)N(CCC(=O)O)c2ccccc2)c1I | – | – | -11.5% (inactive)
NC(=O)C1(N2CCCCC2)CCN(CCCN2c3ccccc3CCc3ccc(Cl)cc32)CC1 | 9.44 µM (active) | – | –
O=C(O)CCCC[C@@H]1SC[C@@H]2NC(=O)N[C@@H]21 | – | – | 6.84% (inactive)
CCCc1ccc(OCC(=O)N2CCN(C(=O)COc3ccc(CCC)cc3OC)CC2)c(OC)c1 | – | – | 8.05% (inactive)
OCCc1ccccc1 | – | inactive | –
NCC[C@H](O)C(=O)N[C@@H]1C[C@H](N)[C@@H](O[C@H]2O[C@H](CN)[C@@H](O)[C@H](O)[C@@H]2O)[C@H](O)[C@@H]1O[C@H]1O[C@H](CO)[C@@H](O)[C@H](N)[C@@H]1O | – | – | 7.89% [at 0.588 µM] (inactive)
CCC(C(=O)NC(=O)NC(C)=O)c1ccccc1 (configuration not stated) | – | – | 0.834% (inactive)
Nc1c(NC/C=C\COc2cc(CN3CCCCC3)ccn2)c(=O)c1=O | – | – | -14.7% [at 17.3 µM] (inactive)
Nc1ccc2cc3ccc(N)cc3nc2c1 | 2.37 µM (active) | – | –
CN1CCCN=C1/C=C/c1cccs1 | inactive | – | –
C=CC[N+]1([C@H]2C[C@H]3[C@@H]4CC[C@H]5C[C@H](OC(C)=O)[C@@H](N6CCCCC6)C[C@]5(C)[C@H]4CC[C@]3(C)[C@H]2OC(=O)CC)CCCCC1 | – | – | -14.6% (inactive)
CC(=O)OCC(=O)Nc1cc(C#N)cc(NC(=O)COC(C)=O)c1Cl | – | inactive | –
O=C(Nc1ccc(S(=O)(=O)N2CCOCC2)cc1)c1cc(Cl)ccc1NS(=O)(=O)c1ccc(Cl)s1 | inactive | – | –
O=C1NC2CCCCN2C12CCN(CCCN1c3ccccc3CCc3ccc(Cl)cc31)CC2 (configuration not stated) | 18.3 µM (active) | – | –
O=[N+]([O-])c1ccc(-c2nc(-c3ccc(F)cc3)c(-c3ccncc3)[nH]2)cc1 | inactive and 18.4 µM (active) | – | –
N#Cc1cc(NC(=O)C(=O)O)c(Cl)c(NC(=O)C(=O)O)c1 | – | inactive | –

SMILES | Potency | outcome | activity change, negative = viability loss
CCCCCOc1ccccc1/C(=C\SC)n1ccnc1 | 13.3 µM (active) | – | –
CC(C)C(=O)OCc1cccc(OC(=O)[C@@H]2N3C(=O)[C@@H](NC(=O)Cc4ccccc4)[C@H]3SC2(C)C)c1 | – | – | -20.2% (inactive)
CCC(=O)O[C@H]1[C@H](O[C@@H]2[C@@H](C)[C@H](O[C@H]3C[C@@](C)(OC)[C@@H](O)[C@H](C)O3)[C@@H](C)C(=O)O[C@H](CC)[C@@](C)(O)[C@H](O)[C@@H](C)C(=O)[C@H](C)C[C@@]2(C)O)O[C@H](C)C[C@@H]1N(C)C | – | – | -12.6% (inactive)
C[C@@]12CCC[C@H]1[C@@H]1CC[C@H]3C[C@@H](O)CC[C@]3(C)[C@H]1CC2 | – | inactive | –
Cc1cc2nc3ccc(=[N+](C)C)cc-3sc2cc1N | 1.33 µM (active) | – | –
C[C@@H]1C[C@H]2[C@@H]3CCC4=CC(=O)C=C[C@]4(C)[C@@]3(F)[C@@H](O)C[C@]2(C)[C@@]1(O)C(=O)COC(=O)c1ccncc1 | – | – | -35.8% (inactive)
O=C1CC[C@H](C(=O)N2CCCCC2)N1 | – | – | 2.28% (inactive)
N[C@@H](Cn1ccc(=O)c(O)c1)C(=O)O | – | – | -1.02% [at 4.96 µM] (inactive)
Cc1ccc(/C=N/n2c(-c3ccccc3)csc2=S)cc1 | – | – | -4.58% (inactive)
COC(=O)C1=C(C)NC(COC(N)=O)=C(C(=O)OC(C)C)C1c1cccc(Cl)c1Cl (configuration not stated) | 18.8 µM (active) | – | –
CC(C)N(CCC(=O)c1ccc2ccccc2c1)Cc1ccccc1 | 6.61 µM (active) and 8.2 µM (active) | – | –
COc1c(C)c2c(c(O)c1C/C=C(\C)CCC(=O)OCCN1CCOCC1)C(=O)OC2 | 473 nM (active) and 525 nM (active) | – | –
COC(=O)[C@H]1[C@H]2C[C@@H]3c4[nH]c5cc(OC)ccc5c4CCN3C[C@H]2C[C@@H](OC(=O)/C=C/c2ccc(O)c(OC)c2)[C@@H]1OC | 4.73 µM (active) | – | –
CN1CCC(Nc2ncc3ncnc(Nc4ccc(F)c(Cl)c4)c3n2)CC1 | 15 µM (active) | – | –
Nc1cccc2c(N)cccc12 | 24.3 µM (active) | – | –
COc1cc(C(=O)NC2CCCNC2)cc(OC)c1OC (configuration not stated) | – | – | -2.11% (inactive)
CC1c2ccccc2CN1NC(=O)c1ccc(Cl)c(S(N)(=O)=O)c1 (configuration not stated) | – | – | -8.31% (inactive)
CCCCCC[C@@H](CCC)C(=O)O | – | – | -0.0611% (inactive)
